Assay results: PubChem BioAssay AID1159580 (chemical genetic matrix, 2015)
Several values for one entry are separate records, joined by “and”; a condition that tells them apart may be missing. Equal entries are not always repeated. The campaign covered roughly 5,500 compounds. About 2,000 (36%) were called active. Roughly 18% stayed inconclusive and do not appear here. No stated cut-off is given here; in the data, active means normalized growth mostly below about 0.91 (no sharp cut-off); inconclusive means no clear call, values can overlap the other calls; inactive means mostly above about 0.92. The list shows a part of the results.

Assay: chemical genetic growth profiling, strain panel (AID 1159580);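 further: tested at 20 µM; growth read once vehicle control cultures reached saturation at 30 °C; 1 = growth at the plate median or of vehicle wells; lower values mean less growth of the strain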
Conditions: S. cerevisiae deletion strains, growth OD

Measured: normalized growth

COc1cc2c(cc1OC)C(=O)OC2
inactive: locus YAL013W, strain DEP1, active compounds read low 1 | locus YAL021C, strain ccr4, active compounds read low 0.998 | locus YAL026C, strain drs2, active compounds read low 1.01 | locus YAL030W, strain snc1, active compounds read low 0.981 | locus YBL061C, strain skt5, active compounds read low 0.988 | locus YBR009C, strain hhf1, active compounds read low 0.992 | locus YBR021W, strain FUR4, active compounds read low 0.999 | locus YBR023C, strain chs3, active compounds read low 0.993 | locus YBR171W, strain sec66, active compounds read low 0.998 | locus YBR229C, strain ROT2, active compounds read low 1.01 | locus YBR231C, strain swc5, active compounds read low 0.98 | locus YBR279W, strain paf1, active compounds read low 0.997 | locus YCL011C, strain gbp2, active compounds read low 0.99 | locus YCL016C, strain dcc1, active compounds read low 0.987 | locus YCL029C, strain bik1, active compounds read low 1.01 | locus YCL061C, strain MRC1, active compounds read low 0.999 | locus YCL069W, strain vba3, active compounds read low 1 | locus YCR088W, strain abp1, active compounds read low 0.994 | locus YDL005C, strain med2, active compounds read low 0.988 | locus YDL035C, strain GPR1, active compounds read low 1.02 | locus YDL040C, strain nat1, active compounds read low 0.985 | locus YDL074C, strain BRE1, active compounds read low 0.985 | locus YDL101C, strain DUN1, active compounds read low 1.01 | locus YDL134C, strain PPH21, active compounds read low 0.999 | locus YDL185W, strain tfp1, active compounds read low 1.01 | locus YDL192W, strain arf1, active compounds read low 1 | locus YDR001C, strain nth1, active compounds read low 1.01 | locus YDR069C, strain doa4, active compounds read low 0.994 | locus YDR101C, strain arx1, active compounds read low 0.994 | locus YDR137W, strain rgp1, active compounds read low 0.967 | locus YDR150W, strain NUM1, active compounds read low 1 | locus YDR159W, strain sac3, active compounds read low 1.01 | locus YDR162C, strain NBP2, active compounds read low 0.985 | locus YDR195W, strain ref2 1 | locus YDR297W, strain sur2, active compounds read low 0.998 | locus YDR318W, strain mcm21, active compounds read low 1.02 | locus YDR334W, strain swr1, active compounds read low 0.976 | locus YDR335W, strain msn5, active compounds read low 1 | locus YDR388W, active compounds read low 1.01 | locus YDR392W, strain spt3, active compounds read low 0.997 | locus YDR502C, strain sam2, active compounds read low 0.983 | locus YEL003W, strain gim4, active compounds read low 0.999 | locus YEL037C, strain rad23, active compounds read low 0.994 | locus YEL061C, strain CIN8 (second series), active compounds read low 1.01 | locus YEL061C, strain CIN8, active compounds read low 1 | locus YER015W, strain faa2, active compounds read low 0.988 | locus YER016W, strain bim1, active compounds read low 0.999 | locus YER110C, active compounds read low 1.01 | locus YER111C, strain swi4, active compounds read low 0.996 | locus YER155C, strain BEM2 (second series), active compounds read low 0.992 | locus YER155C, strain BEM2, active compounds read low 1.01 | locus YER167W, strain BCK2, active compounds read low 1.03 | locus YFR010W, strain ubp6, active compounds read low 0.989 | locus YGL078C, strain dbp3, active compounds read low 0.984 | locus YGL086W, strain mad1, active compounds read low 1.03 | locus YGL167C, strain pmr1, active compounds read low 0.984 | locus YGL173C, strain kem1, active compounds read low 0.983 | locus YGL227W, strain vid30, active compounds read low 0.998 | locus YGL240W, strain doc1, active compounds read low 1.03 | locus YGL248W, strain PDE1, active compounds read low 1.01 | locus YGL253W, strain hxk2, active compounds read low 0.993 | locus YGR078C, strain PAC10, active compounds read low 0.987 | locus YGR135W, strain pre9, active compounds read low 0.961 | locus YGR229C, strain SMI1, active compounds read low 0.999 | locus YGR252W, strain gcn5, active compounds read low 1.06 | locus YHR013C, strain ard1, active compounds read low 0.988 | locus YHR027C, strain rpn1, active compounds read low 1 | locus YHR030C, strain SLT2, active compounds read low 1.01 and 0.973 | locus YHR079C, strain IRE1 (second series), active compounds read low 1.01 | locus YHR079C, strain IRE1, active compounds read low 0.984 | locus YHR094C, strain hxt1, active compounds read low 0.999 | locus YHR129C, strain ARP1, active compounds read low 1.01 | locus YHR142W, strain chs7, active compounds read low 0.972 | locus YHR200W, strain rpn10, active compounds read low 1 | locus YIL066C, strain RNR3, active compounds read low 1.02 | locus YIL073C, strain SPO22, active compounds read low 1.06 | locus YIL125W, strain kgd1, active compounds read low 0.99 | locus YIR030C, strain dcg1, active compounds read low 0.999 | locus YJL092W, strain hpr5, active compounds read low 0.999 | locus YJL095W, strain BCK1 (second series), active compounds read low 0.991 | locus YJL095W, strain BCK1, active compounds read low 0.996 and 0.98 | locus YJL115W, strain asf1, active compounds read low 1 | locus YJL129C, strain trk1, active compounds read low 1.03 | locus YJL134W, strain LCB3, active compounds read low 1 | locus YJL154C, strain vps35, active compounds read low 0.988 | locus YJL164C, strain tpk1, active compounds read low 0.996 | locus YJL166W, strain qcr8, active compounds read low 0.981 | locus YJL168C, strain set2, active compounds read low 1.01 | locus YJL187C, strain SWE1 (second series), active compounds read low 1 | locus YJR043C, strain POL32, active compounds read low 1.03 | locus YJR066W, strain TOR1, active compounds read low 0.977
